Source: PubChem BioAssay (several laboratories)
Most compounds without a hit are left out; they make up all but 1.5% or so of the library.
CD11b adhes inh = CD11b/CD18-fibrinogen binding inhibition. AID 1497. K562 CD11b/CD18 adhesion to fibrinogen, ATPlite luminescence; Mn2+ added to activate the integrin. 93,000 tested, 0.54% active. inhibition, % at 10 µM. P05107+P11215;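 active means primary inhibition of 50% or more at 10 µM, then 40% or more on retest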
Target sequence (P05107 whole entry, looked up, other chains not shown): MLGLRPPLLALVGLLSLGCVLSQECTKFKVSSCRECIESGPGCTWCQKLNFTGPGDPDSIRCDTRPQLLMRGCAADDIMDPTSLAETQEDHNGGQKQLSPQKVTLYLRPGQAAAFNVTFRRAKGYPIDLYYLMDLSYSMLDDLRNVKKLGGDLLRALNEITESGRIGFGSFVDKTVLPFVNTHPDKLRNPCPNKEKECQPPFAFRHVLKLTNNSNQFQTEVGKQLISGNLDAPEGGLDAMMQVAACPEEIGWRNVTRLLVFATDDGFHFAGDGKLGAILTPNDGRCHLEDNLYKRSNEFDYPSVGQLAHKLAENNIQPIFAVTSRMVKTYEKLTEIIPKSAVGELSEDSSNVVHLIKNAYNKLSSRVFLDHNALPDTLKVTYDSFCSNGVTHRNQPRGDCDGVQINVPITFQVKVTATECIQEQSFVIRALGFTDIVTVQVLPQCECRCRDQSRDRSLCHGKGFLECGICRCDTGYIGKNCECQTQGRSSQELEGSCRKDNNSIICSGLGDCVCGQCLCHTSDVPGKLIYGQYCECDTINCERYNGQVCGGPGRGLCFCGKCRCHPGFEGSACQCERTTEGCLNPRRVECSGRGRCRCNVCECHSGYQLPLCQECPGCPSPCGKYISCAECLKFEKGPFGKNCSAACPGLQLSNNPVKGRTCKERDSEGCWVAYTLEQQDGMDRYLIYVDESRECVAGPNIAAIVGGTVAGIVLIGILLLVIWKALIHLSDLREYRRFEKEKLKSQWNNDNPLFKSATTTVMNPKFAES
MRP reversal = MRP-mediated drug resistance reversal; H69AR cells + 2 uM doxorubicin, CellTiter-Glo, 72 h; AID 602; 85,000 tested, 0.04% active; differential viability (reversal), % at 10 µM;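 active means viability drop by adding the cancer drug above about 55%, with treated viability meeting a 40% cutoff, limit read from the data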;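 further: viability without doxorubicin minus viability with 2 µM doxorubicin for each compound; larger differential means the compound sensitizes cells more to doxorubicin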
FAK inh = inhibitors of human focal adhesion kinase; Q05397; biochemical FAK kinase activity assay; inhibition, %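 (tested at 7 µM)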; 97,000 tested, 0.84% active; in the data active means inhibition above about 19%;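 further: 0% = DMSO and 100% = reference compound high control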
Phagocyt inh = macrophage phagocytosis inhibition; J774A.1 macrophage IgG-bead phagocytosis, imaging; inhibition, % at 5 µM; 110,000 tested, 0.07% active;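 active means inhibition above the mean of the plate negative controls plus 5 SD, cut at about 13% in these data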;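 further: phagocytic index as fraction of beads internalized from green versus red external bead signal; plate controls were DMSO negative control for no effect and cytochalasin-D positive control for full effect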
MRP1 act = activates MRP-1 | H69AR cells + doxorubicin, viability rescue, CellTiter-Glo | AID 799 | 140,000 tested, 0.61% active | viability increase, % at 10 µM;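 active means viability gain under doxorubicin at or above a set limit, the compound median plus 3 SD, cut at about 4.7% in these data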;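 further: MRP-1 overexpressing cells given doxorubicin 25 µM after compound pretreatment; 18-22 h compound pretreatment then 72 h with doxorubicin before readout; 0% = doxorubicin-only wells and 100% = vehicle-treated cells without doxorubicin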
CD11b adhes enh = increases human CD11b/CD18 adhesion to fibrinogen | P05107+P11215 | 93,000 tested, 0.07% active | K562 CD11b/CD18 adhesion to fibrinogen, ATPlite luminescence | activation, % at 10 µM;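 active means 10 µM primary screen giving 50% or more activity, confirmed by 40% or more on retest at that dose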
* marks the source's active call; other numbers are inactive results; . = not tested or not shown; [ ] = dose if it differs, or a comment.

SMILES	CD11b adhes inh	MRP reversal	FAK inh	Phagocyt inh	MRP1 act	CD11b adhes enh
Cc1ccc(SC/C(O)=C(\C#N)c2nc3ccccc3s2)cc1	101*	-28	-4	-5	-1	-10
CCCC(C)NC(=O)COc1ccc(S(=O)(=O)c2ccc(OCC(=O)NC(C)CCC)cc2)cc1 (centres undefined)	.	.	.	12	-4	.
O=C(Nc1ncc(Br)s1)C(Cc1ccccc1)n1cccc1 (centres undefined)	79*	1	-3	.	-5	-7
O=C(O)Cn1nc(C(F)(F)F)c2c1CCC2	-2	-6	-5	0	-2	3
CC(=O)N1CCN=C1SCc1ccc(Br)cc1	-2	10	0	0	9.4*	10
O=C1/C(=C\c2ccco2)SC(=S)N1c1ccccc1	.	.	.	.	4.7*	.
Cc1ccc(S(=O)(=O)NC(C(=O)Oc2ccc3c(C(F)(F)F)cc(=O)oc3c2)c2ccccc2)cc1 (centres undefined)	57*	.	.	4	1	-6
CCC(CO)[n+]1c(C)cc(/C=C2\Sc3ccccc3N2Cc2ccccc2)cc1C (centres undefined)	103*	.	.	-2	-6	-7
CCCCCCCn1ccc(=N)cc1	83*	-2	-1	-1	-6	-6
Cc1cc(Br)ccc1NC(=O)CNC(=O)CN(C)Cc1nc2ccccc2c(=O)[nH]1	4	-19	1	.	4.9*	0
CCc1ccc(-c2csc(NC(=O)Oc3ccccc3)n2)cc1	-21	.	.	-14	13*	30
Cc1nc2ccccc2c(=O)n1/N=C/c1ccc(N(C)C)cc1	-4	6	1	.	-3	-6
COc1ccc(NC(=O)C(=O)N/N=C/c2cc(C)n(-c3cccc(Cl)c3Cl)c2C)c(OC)c1	30	.	0	.	5.3*	-5
CC(C)=CCC(C)(C)CNC(=O)NC1CCCCC1	.	.	4	.	3	.
Cc1ccn2c(Nc3ccccc3C)c(-c3ccncc3)nc2c1	.	.	.	-16	0	.
CCOc1ccc(C(=O)Nc2cccc(-c3nc4ccccc4[nH]3)c2C)cc1[N+](=O)[O-]	.	.	.	.	-3	.
O=C(CNC(=O)c1cccs1)c1ccc(F)cc1	.	-4	0	.	1	.
CC1=NN(/C(=N\c2nnc(C)s2)Nc2ccc(C)cc2)[C@H](c2ccc(C)cc2)S1	.	10	21*	.	-1	.
CC(=O)Nc1cccc(NC(=O)c2cc(-c3cccnc3)nc3ccc(Br)cc23)c1	8	.	7	2	-3	53*
CCCCCCc1cc2cc(-c3nnc(-c4ccccc4O)o3)c(=O)oc2cc1O	98*	.	.	0	-4	-2
CCn1c(CNc2ccc(C(=O)O)cc2)nc2ccccc21	31	-1	0	0	-1	-3
CC(=O)N1CCN=C1SCc1cccc(C(F)(F)F)c1	-30	2	2	-1	4	-3
CCOC(=O)c1c(NC(=O)c2ccco2)n(C2CCCCC2)c2nc3ccccc3nc12	-1	-15	0	-2	-5	0
COc1cc(/C=C2/SC(=S)NC2=O)ccc1OS(=O)(=O)c1ccc(C)cc1	92*	.	.	-4	-3	-5
CC(=O)Nc1ccc2[nH]c(C)c(CC=C(Cl)Cl)c(=O)c2c1	-18	-6	2	-1	6.8*	-5
SMILES	CD11b adhes inh	MRP reversal	FAK inh	Phagocyt inh	MRP1 act	CD11b adhes enh
Cc1nnc(NC(=O)c2ccccc2Br)s1	-4	-5	3	0	6.0*	-1
O=C(Nc1cccc(-c2cc3ccccc3oc2=O)c1)c1ccc(Br)o1	.	19	3	.	2	.
O=C(c1ccco1)N1CCN=C1SCc1ccc(F)cc1	-10	23	.	-1	6.0*	4
Cc1ccc(OCC(=O)Nc2cccc(O)c2)cc1C	21	5	3	0	0	0
Cc1nc(NS(=O)(=O)c2ccc(Br)cc2)c2c3c(sc2n1)CCC3	93*	-6	-5	.	1	-11
Cc1cccc(NS(=O)(=O)c2cc(C(=O)OC(C)C(=O)NCc3ccc4c(c3)OCO4)ccc2C)c1 (centres undefined)	-8	.	.	-11	4.8*	-2
Cc1nn(Cc2ccc(C(=O)NC(C)(C)C)o2)c(C)c1Br	74*	-9	-6	-3	0	-7
O=C(CCN1C(=O)/C(=C\c2ccccc2)SC1=S)NNC(=O)c1cccnc1	1	.	.	-7	8.8*	11
COc1ccc(NC(=O)CC2C(=O)N(c3cccc(OC)c3)C(=O)N2C2CCCCC2)cc1 (centres undefined)	8	-1	2	-4	0	-4
CCOC(=O)N1CCC2(CC1)C(C#N)=C(N)Oc1c2c(C)nn1-c1cccc(Cl)c1	88*	-2	-4	0	-1	-10
CSC1=NCCN1C(=O)c1ccc(Br)o1	51*	6	-10	1	2	-6
CCCCn1c(SCC(=O)NCc2ccco2)nc2c(sc3ccccc32)c1=O	54*	-3	2	0	-4	12
O=C(Nc1ncn[nH]1)c1ccc(Cl)c(S(=O)(=O)Nc2ccc(Cl)cc2)c1	.	.	.	-5	4.8*	.
Cc1ccc2c(C)nc(NC3=NCN(CCc4ccccc4)CN3)nc2c1	-1	19	.	0	.	0
Cc1cc(C(=O)Nc2sc3c(c2C#N)CCC3)no1	4	-16	0	4	-2	1
COC(=O)CNC(=O)CN1C(=O)N(c2ccc(Cl)cc2)C(N(O)C(=O)Nc2ccc(Cl)cc2)C1(C)C (centres undefined)	-2	14	5	5	-3	1
Cc1cc(C(=O)CSc2nnc(-c3ccco3)o2)c(C)n1Cc1ccco1	15	-4	5	2	-1	17
S=c1[nH]nc(COc2ccc(Cl)cc2)o1	3	6	.	-2	4.9*	-1
N#C/C(C(=O)NCc1ccco1)=C1/SC(Cc2ccc(Cl)cc2)C(=O)N1c1ccccc1 (centres undefined)	.	44	2	.	-1	.
O=C(c1ccc(COc2ccc(Cl)cc2)o1)N1N=C(C(F)F)CC1(O)C(F)F (centres undefined)	.	.	.	-3	5.6*	.
Cc1cc(C(=O)COC(=O)c2n[nH]c3ccccc23)c(C)n1C	-4	-6	-4	-1	-3	-1
CCOC(=O)N1CCN(C(=O)COc2cccc3c2CCN(Cc2ccc(F)cc2)C3=O)CC1	27	.	.	2	-1	-2
N#CC(c1ccc(Cl)cc1)c1ccc2c(C(F)(F)F)cc(C(F)(F)F)nc2n1 (centres undefined)	88*	0	1	-1	-7	-8
Cc1ccccc1-n1c(SC/C(O)=C(\C#N)c2nc3ccccc3[nH]2)nnc1-c1ccncc1	10	-17	.	.	-4	3
Cc1nc(NC(=S)NC(=O)c2cccs2)sc1C(=O)N(C)C	-6	.	2	0	7.2*	1
COc1nnc(-c2ccc(N3CCCCC3)c(NC(=O)C3CCCCC3)c2)c2ccccc12	67	-12	0	.	0	-7
COc1ccc(S(=O)(=O)Cc2ccc(C(=O)N3CCN(C4CCCCC4)CC3)o2)cc1	-12	4	0	0	-3	3
COc1ccccc1OCc1ccc(C(=O)N2N=C(C(F)F)CC2(O)C(F)F)o1 (centres undefined)	82*	.	2	-2	1	-4
CCc1nnc(NC(=O)c2sc3nc4cc(C)ccc4cc3c2N)s1	-11	.	11	-1	-2	100*
